Laboratory results: PubChem BioAssay AID1159580 (chemical genetic matrix, 2015)
Several values for one entry are separate records, joined by “and”; a condition that tells them apart may be missing. Equal values may be shown once. The campaign covered roughly 5,500 compounds. About 2,000 (36%) were called active. Roughly 18% stayed inconclusive and do not appear here. Rule as the data show it: active = normalized growth mostly below about 0.91 (no sharp cut-off); inconclusive = no clear call, values can overlap the other calls; inactive = mostly above about 0.92. The list shows a part of the results.

Assay: chemical genetic growth profiling, strain panel (AID 1159580);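 also: tested at 20 µM; growth read once vehicle control cultures reached saturation at 30 °C; 1 = growth at the plate median or of vehicle wells; lower values mean less growth of the strain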
Settings: S. cerevisiae deletion strains, growth OD

Measured: normalized growth

O[N+]1=CC=CCC1=S.On1ccccc1=S.[Zn]
active: locus YAL013W, strain DEP1, active compounds read low 0.0588 | locus YAL021C, strain ccr4, active compounds read low 0.0689 | locus YAL026C, strain drs2, active compounds read low 0.0618 | locus YAL030W, strain snc1, active compounds read low 0.0584 | locus YBL061C, strain skt5, active compounds read low 0.0681 | locus YBR009C, strain hhf1, active compounds read low 0.0728 | locus YBR021W, strain FUR4, active compounds read low 0.0965 | locus YBR023C, strain chs3, active compounds read low 0.0675 | locus YBR171W, strain sec66, active compounds read low 0.0802 | locus YBR229C, strain ROT2, active compounds read low 0.052 | locus YBR231C, strain swc5, active compounds read low 0.0683 | locus YBR279W, strain paf1, active compounds read low 0.0672 | locus YCL011C, strain gbp2, active compounds read low 0.0581 | locus YCL016C, strain dcc1, active compounds read low 0.0685 | locus YCL029C, strain bik1, active compounds read low 0.0621 | locus YCL061C, strain MRC1, active compounds read low 0.0686 | locus YCL069W, strain vba3, active compounds read low 0.0611 | locus YCR088W, strain abp1, active compounds read low 0.0601 | locus YDL005C, strain med2, active compounds read low 0.081 | locus YDL035C, strain GPR1, active compounds read low 0.0513 | locus YDL040C, strain nat1, active compounds read low 0.061 | locus YDL074C, strain BRE1, active compounds read low 0.0852 | locus YDL101C, strain DUN1, active compounds read low 0.0624 | locus YDL185W, strain tfp1, active compounds read low 0.0604 | locus YDL192W, strain arf1, active compounds read low 0.0611 | locus YDR001C, strain nth1, active compounds read low 0.0598 | locus YDR069C, strain doa4, active compounds read low 0.0662 | locus YDR101C, strain arx1, active compounds read low 0.0573 | locus YDR137W, strain rgp1, active compounds read low 0.0942 | locus YDR150W, strain NUM1, active compounds read low 0.0564 | locus YDR159W, strain sac3, active compounds read low 0.104 | locus YDR162C, strain NBP2, active compounds read low 0.0519 | locus YDR195W, strain ref2 0.122 | locus YDR297W, strain sur2, active compounds read low 0.0587 | locus YDR318W, strain mcm21, active compounds read low 0.0644 | locus YDR334W, strain swr1, active compounds read low 0.0636 | locus YDR335W, strain msn5, active compounds read low 0.0604 | locus YDR388W, active compounds read low 0.0563 | locus YDR392W, strain spt3, active compounds read low 0.102 | locus YDR502C, strain sam2, active compounds read low 0.0617 | locus YEL003W, strain gim4, active compounds read low 0.0591 | locus YEL037C, strain rad23, active compounds read low 0.0593 | locus YEL061C, strain CIN8 (second series), active compounds read low 0.0642 | locus YEL061C, strain CIN8, active compounds read low 0.0538 | locus YER015W, strain faa2, active compounds read low 0.0649 | locus YER016W, strain bim1, active compounds read low 0.0653 | locus YER110C, active compounds read low 0.0752 | locus YER111C, strain swi4, active compounds read low 0.0747 | locus YER155C, strain BEM2 (second series), active compounds read low 0.0952 | locus YER155C, strain BEM2, active compounds read low 0.0682 | locus YER167W, strain BCK2, active compounds read low 0.0543 | locus YFR010W, strain ubp6, active compounds read low 0.0685 | locus YGL078C, strain dbp3, active compounds read low 0.0615 | locus YGL086W, strain mad1, active compounds read low 0.0569 | locus YGL167C, strain pmr1, active compounds read low 0.0764 | locus YGL173C, strain kem1, active compounds read low 0.0718 | locus YGL227W, strain vid30, active compounds read low 0.0622 | locus YGL240W, strain doc1, active compounds read low 0.0817 | locus YGL248W, strain PDE1, active compounds read low 0.0522 | locus YGL253W, strain hxk2, active compounds read low 0.0558 | locus YGR078C, strain PAC10, active compounds read low 0.0545 | locus YGR135W, strain pre9, active compounds read low 0.0622 | locus YGR252W, strain gcn5, active compounds read low 0.164 | locus YHR013C, strain ard1, active compounds read low 0.117 | locus YHR027C, strain rpn1, active compounds read low 0.0678 | locus YHR030C, strain SLT2, active compounds read low 0.0537 and 0.0956 | locus YHR079C, strain IRE1 (second series), active compounds read low 0.0577 | locus YHR079C, strain IRE1, active compounds read low 0.111 | locus YHR094C, strain hxt1, active compounds read low 0.0579 | locus YHR129C, strain ARP1, active compounds read low 0.0604 | locus YHR142W, strain chs7, active compounds read low 0.0777 | locus YHR200W, strain rpn10, active compounds read low 0.0589 | locus YIL066C, strain RNR3, active compounds read low 0.0511 | locus YIL073C, strain SPO22, active compounds read low 0.113 | locus YIL125W, strain kgd1, active compounds read low 0.0608 | locus YIR030C, strain dcg1, active compounds read low 0.0598 | locus YJL092W, strain hpr5, active compounds read low 0.0603 | locus YJL095W, strain BCK1 (second series), active compounds read low 0.0629 | locus YJL095W, strain BCK1, active compounds read low 0.0641 and 0.0953 | locus YJL115W, strain asf1, active compounds read low 0.0768 | locus YJL129C, strain trk1, active compounds read low 0.0933 | locus YJL134W, strain LCB3, active compounds read low 0.0509 | locus YJL154C, strain vps35, active compounds read low 0.064 | locus YJL164C, strain tpk1, active compounds read low 0.0692 | locus YJL166W, strain qcr8, active compounds read low 0.0996 | locus YJL168C, strain set2, active compounds read low 0.0599 | locus YJL187C, strain SWE1 (second series), active compounds read low 0.0508 | locus YJL187C, strain SWE1, active compounds read low 0.0629
